# Test results from the supplement of paper PMC4166925.
# ± gives the standard deviation of the averaged measurements. Over roughly 33,000 sequences, “E-score (dimensionless, -0.5 to 0.5)” has its median near -0.049; the highest 2% begin near 0.37. This is one part of a sample in which the highest values are shown more often than they occur.
# Tested on: T1, PmTbr T-box DNA-binding domain (GST fusion)
# T1 sequence: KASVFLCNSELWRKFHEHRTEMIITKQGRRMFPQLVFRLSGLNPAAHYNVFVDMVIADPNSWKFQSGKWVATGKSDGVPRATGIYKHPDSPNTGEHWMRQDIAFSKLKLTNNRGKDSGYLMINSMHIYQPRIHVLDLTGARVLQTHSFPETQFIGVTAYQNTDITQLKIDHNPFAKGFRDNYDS
# Experiment: PBM E-score of 8-mer (E-score (dimensionless, -0.5 to 0.5)); Tbr is Tbrain of the sea star Patiria miniata (Pm) or the sea urchin Strongylocentrotus purpuratus (Sp); higher = stronger binding preference
# Settings: the construct has about 5 more residues each side
# Description: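 Universal protein-binding microarray (Agilent AMADID 016060, 60-bp probes with a 35-bp variable region) incubated with 200 nM GST-fused Patiria miniata Tbr T-box DNA-binding domain (residues 272-466) in PBS pH 7.5. Scored for every ungapped 8-mer (given with its reverse complement) by the Universal PBM Analysis Suite as E-score (modified Wilcoxon-Mann-Whitney enrichment, range -0.5 to 0.5; >0.45 counts as bound) and Z-score of median probe intensity. Two replicate arrays (datasets 1 and 2).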
row,Sequence,PBM E-score of 8-mer
1,ATTTCCCG,-0.133 ± 0.0071
2,CGCGACAA,0.336 ± 0.0038
3,CACCTGAA,0.312 ± 0.0079
4,ATGTGCGA,0.4691 ± 0.0032
5,AGCCACGG,-0.119 ± 0.013
6,ACCCCAGT,-0.138 ± 0.1
7,GGAGCTCA,-0.0734 ± 0.021
8,AAATAGGA,-0.294 ± 0.053
9,AACTTGCG,0.137 ± 0.02
10,CCCACAGG,0.0869 ± 0.067
11,ACTCTTAT,-0.0869 ± 0.047
12,GAGTTACA,0.0401 ± 0.024
13,TAACACTA,0.382 ± 0.0057
14,AACCTAAG,-0.12 ± 0.084
15,CTATAGAA,-0.129 ± 0.058
16,GCACCTTA,0.4187 ± 0.0021
17,CTCGCGAA,0.368 ± 0.0047
18,ATGTCGCA,0.254 ± 0.049
19,AATTACCG,0.0948 ± 0.036
20,CACCTACG,0.412 ± 0.0089
21,ACGAATTG,0.0628 ± 0.039
22,CTGCGAAA,0.368 ± 0.0074
23,CCACGTAC,0.0376 ± 0.016
24,ATGTCACA,0.375 ± 0.013
25,TAGCACCA,0.403 ± 0.015

row,Sequence,PBM E-score of 8-mer
1,GTACCTAA,-0.248 ± 0.013
2,GTCACATA,0.263 ± 0.0064
3,AGCGTGAT,0.207 ± 0.025
4,CTTCAATC,0.0436 ± 0.043
5,AACCTTAC,-0.000525 ± 0.043
6,CAGCCAGA,-0.0394 ± 0.019
7,GGCGCGCA,0.0945 ± 0.0047
8,GCAGACAA,-0.0224 ± 0.054
9,CCTGTCAA,0.309 ± 0.024
10,ACAGCGCG,0.258 ± 0.0087
11,TTGCGCAA,0.108 ± 0.0064
12,AGGGAACG,0.0301 ± 0.15
13,CGAAATCG,0.231 ± 0.046
14,CCTTGTTA,0.126 ± 0.011
15,GAACTGAA,-0.228 ± 0.021
16,CACACCGG,0.135 ± 0.057
17,AGCTGCCA,0.18 ± 0.026
18,GAGCGAAC,0.0537 ± 0.089
19,ATCGTCAA,0.0469 ± 0.0067
20,GAGTGCAA,0.0826 ± 0.02
21,ATTCACGA,0.29 ± 0.0094
22,CACTGCTG,-0.132 ± 0.038
23,CTGTGAAA,0.384 ± 0.0085
24,AGTTGTGG,0.122 ± 0.039
25,ATGAGCAC,-0.247 ± 0.061

row,Sequence,PBM E-score of 8-mer
1,AACACCCA,0.348 ± 0.029
2,AGAGGTCA,-0.0997 ± 0.006
3,AGACCTAC,-0.292 ± 0.035
4,CCCACCCG,0.105 ± 0.0088
5,AAGGTTTG,-0.16 ± 0.015
6,AGACACCT,0.4559 ± 0.0013
7,TCTTAGCA,0.2 ± 0.017
8,AACCTCGC,0.196 ± 0.035
9,CTGGGCCA,-0.217 ± 0.042
10,ACTGATCG,-0.0574 ± 0.0033
11,TATAGCAA,-0.0376 ± 0.033
12,AGGAAGGG,-0.28 ± 0.01
13,ACTGCTGG,-0.191 ± 0.0095
14,AGGTGTAT,0.328 ± 0.0044
15,CCTGTCAC,0.3665 ± 0.0036
16,ACGCTAGT,0.036 ± 0.023
17,GATTTGGC,0.249 ± 0.01
18,ACACATAT,0.386 ± 0.0052
19,CACCTCAA,0.395 ± 0.022
20,CGGCAAAA,-0.0622 ± 0.057
21,CCCTCTCG,0.0695 ± 0.027
22,CGAGGAGC,-0.0722 ± 0.028
23,GTGTCACA,0.445 ± 0.0066
24,TGCGAACA,0.396 ± 0.0075
25,CCCGACAA,0.208 ± 0.044

row,Sequence,PBM E-score of 8-mer
1,CTTCACGC,0.356 ± 0.04
2,CGATGTGA,0.228 ± 0.018
3,GATAACCC,0.0272 ± 0.031
4,AAGCGTGA,0.401 ± 0.018
5,ACGTGTCT,0.198 ± 0.0036
6,TTAAGAAA,-0.165 ± 0.066
7,GTAGTCGA,-0.0608 ± 0.0079
8,CGCACCAA,0.251 ± 0.04
9,ACGCCTGC,0.24 ± 0.0036
10,CGCACACC,0.325 ± 0.022
11,GGTTAGCA,0.314 ± 0.027
12,AAACCTAG,0.113 ± 0.032
13,AGTGTCCC,0.176 ± 0.004
14,CCGAGGGA,-0.236 ± 0.0027
15,AACCTGTA,-0.252 ± 0.046
16,CGGAAGGA,-0.209 ± 0.012
17,ACTCTCCG,-0.0258 ± 0.0077
18,AAAGGTCA,-0.303 ± 0.043
19,ATTCAGAG,-0.13 ± 0.0013
20,GCGCGACA,0.36 ± 0.023
21,GAAGTCTC,0.102 ± 0.062
22,CCGTTGGC,0.151 ± 0.01
23,CCAGGTGA,0.339 ± 0.023
24,AACACATT,0.389 ± 0.028
25,AATGTCAG,0.0135 ± 0.012

row,Sequence,PBM E-score of 8-mer
1,GTGTGTAA,0.214 ± 0.022
2,CGTCAACA,0.311 ± 0.036
3,CACACGTG,0.376 ± 0.019
4,AAACACCT,0.4565 ± 0.0016
5,AGTTAGGG,-0.128 ± 0.021
6,GCTCACAC,0.424 ± 0.01
7,ATTTTTGA,-0.289 ± 0.044
8,AGTCGAGG,0.0125 ± 0.11
9,ATTGTTAC,0.194 ± 0.057
10,TGTTTGAA,0.112 ± 0.0038
11,AACACATC,0.378 ± 0.013
12,CACCTGTC,0.4274 ± 0.0023
13,ATGGCAGA,-0.0257 ± 0.063
14,GATAACAA,0.212 ± 0.042
15,ACGGTGTA,0.16 ± 0.0067
16,AACCTCTG,-0.151 ± 0.032
17,GCGGTAAC,-0.0299 ± 0.029
18,GGCCTGAC,-0.103 ± 0.02
19,GGTGGCAA,0.3882 ± 0.0017
20,GCACAGCC,-0.192 ± 0.031
21,ACGATCTG,0.189 ± 0.015
22,ACGCTAAC,0.257 ± 0.056
23,GCCAAGCA,-0.0191 ± 0.018
24,ATATCACC,0.364 ± 0.013
25,CTCCCCAA,-0.12 ± 0.0034

row,Sequence,PBM E-score of 8-mer
1,AGACCTAT,-0.2143 ± 0.00038
2,CACTAAGA,0.0202 ± 0.013
3,CACGGTCG,0.0491 ± 0.014
4,AAAGGTAC,-0.152 ± 0.021
5,ACATTCGC,0.267 ± 0.042
6,TCGCTAAA,0.163 ± 0.043
7,AAGCGTGT,0.235 ± 0.017
8,TAATTCAA,-0.292 ± 0.037
9,GCCACCCA,0.0536 ± 0.024
10,AACCTATT,-0.172 ± 0.056
11,AAGTCATA,-0.0653 ± 0.022
12,AGAAGGGA,-0.301 ± 0.082
13,CTGCCACC,0.265 ± 0.036
14,GGGCCCAA,-0.154 ± 0.022
15,ACAACGCA,0.105 ± 0.03
16,TGCGAGAA,0.3906 ± 0.0012
17,ATGTGATA,0.298 ± 0.048
18,ACCACCCC,0.191 ± 0.072
19,CAACTCTG,0.16 ± 0.08
20,CGCGAAAG,0.3697 ± 0.0008
21,ATAGCACG,0.358 ± 0.017
22,GACAGGCA,-0.0532 ± 0.041
23,ATACTTGG,-0.174 ± 0.046
24,AGGTGTAG,0.408 ± 0.0046
25,AGGCGTGC,0.158 ± 0.011

row,Sequence,PBM E-score of 8-mer
1,TGGTGACA,0.409 ± 0.01
2,AGTAACAA,0.167 ± 0.0063
3,ATCTCACC,0.409 ± 0.0061
4,AACACCAC,0.3719 ± 0.0024
5,GGACACCC,0.242 ± 0.037
6,CACCGTCC,0.0123 ± 0.0021
7,AATGTCAC,0.329 ± 0.034
8,TCTTGCCA,0.0678 ± 0.023
9,AATCGCAG,0.0445 ± 0.062
10,CCACTTCA,0.13 ± 0.034
11,CCCAAACG,-0.119 ± 0.045
12,AACCTCAA,-0.113 ± 0.028
13,ACACACCA,0.285 ± 0.011
14,TATTCACA,0.411 ± 0.029
15,GGTGTCCA,0.294 ± 0.021
16,GGGCCAAA,-0.228 ± 0.029
17,TCGATTCA,0.0262 ± 0.015
18,CGGATGCC,-0.239 ± 0.09
19,GGTGAGAA,0.4754 ± 0.0012
20,AAAGGTAT,-0.0701 ± 0.061
21,AGTAGGTC,-0.148 ± 0.05
22,ACTGTCAC,0.392 ± 0.018
23,GTCAACAC,0.427 ± 0.012
24,AACACCAG,0.335 ± 0.022
